Screening data as filed in PubChem BioAssay.
LYPLA1 inh = LYPLA1 (human) inhibition in PME1 counter-screen; recombinant LYPLA1, FP-Rh probe fluorescence polarization; AID 2174; hit rate 0.16% among 320,000; O75608; inhibition, % at 5.9 µM;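 active means inhibition above the mean of all tested compounds plus 3 SD, set per campaign, cut at about 14% in these data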;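 further: inhibitors block serine hydrolase probe labeling of LYPLA1 so polarization falls; 0% = enzyme with DMSO and 100% = wells lacking LYPLA1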
Fam108B counter = counter-screen for RBBP9 inhibitors: inhibitors of mouse Fam108B; recombinant Fam108B, FP-Rh probe fluorescence polarization; inhibition, % at 9.51 µM; hit rate 0.33% among 300,000;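 active means inhibition above the screen mean inhibition plus 3 SD, computed separately per campaign, cut at about 18% in these data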;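 further: inhibitors lower polarization as less probe binds the enzyme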
PME-1 inh = blocks human protein phosphatase methylesterase 1. recombinant PME-1, FP-Rh probe fluorescence polarization. hit rate 0.53% among 320,000. inhibition, % at 5.9 µM. Q9Y570;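 active means inhibition above the campaign mean of all compounds plus 3 SD, cut at about 26% in these data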;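 further: competitive labeling of PME-1 active site by serine hydrolase directed probe; 0% = PME-1 with DMSO and 100% = wells lacking PME-1 enzyme; inhibitors block probe labeling so polarization falls and inhibition rises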
PP1 counter = PP1-alpha (human) inhibition in PP5 counter-screen | P62136 | purified PP1alpha, OMFP fluorescence | inhibition, % at 6.7 µM | hit rate 0.9% among 320,000;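 active means inhibition above the mean inhibition of all tested compounds plus 3 SD, computed separately for each screening campaign, cut at about 15% in these data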
Target sequence (P62136 whole entry, looked up): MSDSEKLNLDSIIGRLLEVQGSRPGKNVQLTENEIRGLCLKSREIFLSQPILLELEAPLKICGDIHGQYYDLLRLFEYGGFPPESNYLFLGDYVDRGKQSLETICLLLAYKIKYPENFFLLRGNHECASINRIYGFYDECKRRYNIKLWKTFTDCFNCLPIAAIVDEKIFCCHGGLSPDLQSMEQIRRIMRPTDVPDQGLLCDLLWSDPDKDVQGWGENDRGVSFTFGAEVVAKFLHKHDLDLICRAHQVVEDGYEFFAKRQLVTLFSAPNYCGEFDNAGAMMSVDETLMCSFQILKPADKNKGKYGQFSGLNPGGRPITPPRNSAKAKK
PP5 inh = inhibitors of human protein phosphatase 5 (PP5); hit rate 0.18% among 320,000; AID 1987; inhibition, % at 6.7 µM; P53041; purified PP5c, OMFP substrate fluorescence;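 active means inhibition above the campaign's mean inhibition across all tested compounds plus 3 SD, cut at about 9.5% in these data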;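 further: 0% = DMSO only and 100% = 100 µM cantharidin control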
LYPLA2 counter = counter-screen for PME1 inhibitors: inhibitors of human LYPLA2; recombinant LYPLA2, FP-Rh probe fluorescence polarization; inhibition, % at 5.9 µM; hit rate 0.38% among 320,000; AID 2177;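 active means inhibition above the screen-wide mean plus 3 SD, limit set per campaign, cut at about 26% in these data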;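 further: 0% = LYPLA2 with DMSO and 100% = wells lacking LYPLA2 enzyme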
Target sequence (O95372 whole entry, looked up): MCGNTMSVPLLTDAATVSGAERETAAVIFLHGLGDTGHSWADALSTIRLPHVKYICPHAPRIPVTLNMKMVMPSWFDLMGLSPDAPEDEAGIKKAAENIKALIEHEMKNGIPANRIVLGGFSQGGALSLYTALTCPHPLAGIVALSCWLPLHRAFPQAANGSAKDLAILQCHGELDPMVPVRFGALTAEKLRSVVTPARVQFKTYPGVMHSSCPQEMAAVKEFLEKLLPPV
LYPLA2 confirm = counter-screen for PME1 inhibitors: confirmation of human LYPLA2 inhibitors | recombinant LYPLA2, FP-Rh probe fluorescence polarization | inhibition, % at 5.9 µM | hit rate 72% among 1,100 | shares compounds with LYPLA2 counter;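 active means mean inhibition across replicates above the hit cutoff set in the primary screen, cut at about 26% in these data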;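 further: blocked labeling of the enzyme by serine hydrolase FP-Rh probe lowers polarization; 0% = enzyme with DMSO and 100% = wells lacking LYPLA2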
LYPLA2 gel ABPP = LYPLA2 (human) inhibition, late stage results. shares compounds with LYPLA2 counter. rhLYPLA2 in mouse brain proteome, gel ABPP FP-Rh. inhibition, % at 20 µM. hit rate 30% among 150;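 active means inhibition of LYPLA2 enzyme probe labeling above about 50%, limit read from the data; inactive means inhibition below that limit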;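 further: loss of FP-Rh probe labeling of the LYPLA2 gel band measured as band density; 0% = DMSO only control band and 100% = blank gel background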
PP1 confirm = human PP1 phosphatase inhibition, confirmation. shares compounds with PP1 counter. purified PP1alpha, OMFP substrate fluorescence. inhibition, % at 6.7 µM. hit rate 52% among 1,900. AID 2358;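 active means mean PP1 inhibition above a set limit taken from the earlier primary screen, cut at about 15% in these data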
PP5 counter = PP5 phosphatase inhibition, counter-screen for PP1 inhibitors; purified PP5c, OMFP fluorescence; shares compounds with PP1 counter; hit rate 4% among 1,900; AID 2360; inhibition, % at 6.7 µM;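 active means mean PP5 inhibition over triplicate wells above about 9.5% taken from the earlier PP1 screen, limit read from the data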
The depositor's hits bear a star; · = not tested or not shown. Shown are actives, neighbours in structure and some others; about 1.8% of the full set was active somewhere.

SMILES | LYPLA1 inh | Fam108B counter | PME-1 inh | PP1 counter | PP5 inh | LYPLA2 counter | PP1 confirm | PP5 counter | others
O=[N+]([O-])c1ccc(NCc2ccc(Cl)cc2)c2ccncc12 | 3 | 5 | 7 | 1 | 2 | 33* | · | · | LYPLA2 confirm=52*;LYPLA2 gel ABPP=49
COC(=O)C1=CO[C@@H](C)[C@@H]2CN3CC[C@]4(C(=O)Nc5ccccc54)[C@@H]3C[C@H]12 | 0 | -1 | 7 | 3 | 4 | -11 | · | ·
O=c1[nH]c(=O)n(CCC2=CCCCC2)c(O)c1/C=N/Nc1cccc2ccccc12 | -1 | 6 | 12 | 21* | 0 | 2 | 18* | 2
CN(C)C1(CNC(=O)c2ccc(Cl)c(S(=O)(=O)NCc3ccco3)c2)CCCCC1 | 0 | -4 | 0 | -3 | 3 | -3 | · | ·
CC1CC(NC(=O)C2C3CCC(O3)C2C(=O)O)CC(C)(C)C1 (configuration not stated) | -4 | -3 | 4 | 80* | 79* | 7 | 30* | 48*
Clc1ccc(CCC(Cn2ccnc2)Sc2c(Cl)cccc2Cl)cc1 (configuration not stated) | 1 | 2 | 5 | 34* | 5 | 0 | 28* | -3
O=C1NC(=O)N(Cc2ccccc2)C(=O)/C1=C\c1ccco1 | -1 | 3 | -1 | 0 | 0 | -5 | · | ·
O=C(c1cc(C(=O)NCc2ccccc2)c(=O)n(Cc2ccccc2)c1)c1cc(Cl)ccc1O | -34 | -32 | -34 | 18* | 3 | -67 | 16* | 1
O=C1NC(=O)N(Cc2ccc(F)cc2)C(=O)/C1=C\C=C\c1ccco1 | -2 | -3 | -11 | 21* | 0 | 0 | 23* | -1
NCCNc1ccc([N+](=O)[O-])c2cccnc12 | 1 | 4 | -3 | -2 | 3 | 2 | · | ·
CCCCOC(=O)c1ccc(NC(=O)c2c(O)[nH]c(=O)[nH]c2=O)cc1 | -2 | 4 | 1 | 9 | -1 | -6 | · | ·
CC(=O)Nc1ccccc1C(=O)OCC(=O)c1ccc2c(c1)OCCO2 | -1 | -3 | -3 | -1 | 1 | -2 | · | ·
CC(=O)c1ccccc1NC(=O)C1C2CCC(O2)C1C(=O)O (configuration not stated) | 1 | -5 | 0 | 72* | 71* | 6 | 33* | 39*
CCOC(=O)c1cccc(NC(=O)c2c(O)[nH]c(=O)[nH]c2=O)c1 | -2 | 1 | 3 | 19* | 2 | 6 | 12 | -2
O=c1[nH]c(=S)[nH]c(O)c1N=Nc1cc(S(=O)(=O)Nc2ccc(Cl)cc2)ccc1Cl | -3 | · | 41* | 21* | 2 | 2 | 25* | 2
C[C@@H]1C2C[C@@]34COC(=O)C3=CC=C[C@H]4[C@@]13C[C@H](c1ccoc1)O[C@@H]3O2 | 0 | 0 | -4 | 3 | 2 | 0 | · | ·
Clc1ccc(C(Cn2ccnc2)OCc2csc3c(Cl)cccc23)c(Cl)c1 (configuration not stated) | -5 | -9 | -1 | 32* | 2 | -8 | 29* | -1
CCN(CC)C(=O)c1ccc(NC(=O)CCCSc2ccccc2)cc1 | -2 | 0 | -8 | -6 | 3 | 8 | · | ·
CCOP(=O)(OCC)c1cc(C)c(O)c(C(C)(C)C)c1 | 3 | 4 | 3 | -4 | 2 | 5 | · | ·
C[C@]12CC3CC(N)(C1)C[C@@](C)(C3)C2 | 3 | 0 | -1 | -1 | -1 | 8 | · | ·
O=C(O)C1C2CCC(O2)C1C(=O)Nc1ccc(F)c(F)c1 (configuration not stated) | -2 | 2 | 4 | 68* | 74* | -3 | 13 | 22*
Clc1ccc(Cn2ccnc2)cn1 | -3 | 3 | -4 | 6 | 0 | 3 | · | ·
CCCC(CCC)C(=O)OC[N+](C)(C)CCOC(=O)C(O)(c1ccccc1)C1CCCC1 (configuration not stated) | 2 | 0 | -6 | -7 | 4 | 4 | · | ·
COC1C(OC(=O)c2ccc(C)[nH]2)C(O)C(Oc2ccc3c(O)c(NC(=O)c4ccc(O)c(CC=C(C)C)c4)c(=O)oc3c2Cl)OC1(C)C (configuration not stated) | -6 | -1 | 0 | 24* | 6 | -7 | 17* | 4
C[N+]1(C)C2CCC1CC(OC(=O)c1ccccc1)C2 (configuration not stated) | 5 | 4 | 2 | 3 | 0 | 26* | · | · | LYPLA2 confirm=2
CC(Cc1ccccc1)NCCC(=O)NC(C)Cc1ccccc1 (configuration not stated) | 2 | -5 | -10 | -2 | 1 | -7 | · | ·
C/C(=N\N1CCCCCC1)c1c(O)n(C)c(=O)n(C)c1=O | -3 | 1 | -7 | 0 | 1 | -3 | · | ·
CCN(CC)C(=O)c1ccc(NC(=S)NC(=O)CCc2ccccc2)cc1 | 0 | 1 | 1 | -1 | 0 | 30* | · | · | LYPLA2 confirm=21
